This note sets out measurements from PubChem BioAssay (NCI).

What all share (assay): NCI-60 one-dose screen, 48 h (100 = growth as untreated, 0 = no growth, -100 = all killed)
Details in all cases: 10 µM unless noted

Assay [1] concerns NCI-H23 lung.
Assay [2] concerns NCI-H226 lung.
The test system of assay [3] is NCI-H322M lung.
Assay [4] deals with HOP-62 NSCLC.
The subject of assay [5] is NCI-H460 lung.
For assay [6], the system named is NCI-H522 lung.
Assay [7] concerns 786-0 renal.
The test system of assay [8] is COLO 205 colon.
Assay [9] deals with DU-145 prostate.
The subject of assay [10] is K-562 leukemia.
The subject of assay [11] is MALME-3M melanoma.
In assay [12] the test system is MDA-MB-231 breast.
For assay [13], the system named is RXF 393 renal.
Assay [14] relates to SF-268 CNS.
Assay [15] relates to SF-295 CNS.
For assay [16], the system named is SF-539 CNS.
The subject of assay [17] is M14 melanoma.
Assay [18] concerns HCT-15 colon.
Assay [19] deals with A549/ATCC NSCLC.
Assay [20] deals with UACC-257 melanoma.

About 83,000 compounds went through this panel and 20% of them were active in at least one assay; those are over-represented in the sample as a whole.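 48-hour exposure, single concentration, 96-well plates; percent growth endpoint where 0 means no net growth. Active: below 10.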 A number with no mark means an inactive call. Active and inactive are the calls of the source.

`Cc1cccc(Cl)c1NC(=O)c1ccc2nc(NC(=O)NC3CC(C)(C)NC(C)(C)C3)sc2c1`: the growth in assay [1] is 91%; in assay [2] it was 103%; in [3], 81.8%; in assay [4] it was 68.3%; in assay [5] it was 101%; in assay [6] it was 88.6%. Moreover, the growth was 84.6% in assay [7]; 15.3% in assay [8]; 103% in assay [9]; 9.24% (active) in assay [10]; 82.2% in assay [11]; 54% in assay [12]. For the same compound, the growth is 35.8% in assay [13]; 70.4% in assay [14]; 79.7% in assay [15]; 41.8% in [16]; 93.6% in assay [17]; 103% in assay [18].

With `OC(c1cc(C(F)(F)F)nc2c(C(F)(F)F)cccc12)C1CCCCN1` (stereo unspecified), the growth in [1] is 78.4%; in assay [2], 73.1%; in assay [3] it was 64.8%; in assay [4], 74.4%; in [5], 13.8%; in assay [6] it was -4.33% (active). In addition, the growth in assay [7] is 56.7%; in [8], 29.3%; in assay [9], 78.8%; in assay [10], 14.7%; in assay [11] it was 100%; in [12] it was 47.1%. Moreover, the growth in [14] was 47.9%; in [15] it was 88.2%; in assay [16] it was 82.8%; in assay [17], 76%; in assay [18], 77.5%.

For the compound `O=C(Cc1ccccn1)C(F)(F)C(F)(F)C(F)(F)F`, the growth in assay [1] was 104%; in assay [2], 102%; in assay [3], 116%; in assay [4], 97.5%; in [5], 111%; in assay [6], 111%. In addition, the growth is 104% in [7]; 127% in assay [8]; 112% in [9]; 110% in assay [11]; 102% in [12]; 125% in assay [13]. For the same compound, the growth in assay [14] is 125%; in assay [16], 104%; in assay [17] it was 110%; in [18] it was 109%.

Turning to `CC(=O)Nc1ccc2c(c1)Cc1c(F)c(F)c(F)c(F)c1-2`, the growth was 25.2% in assay [1]; 76.5% in assay [2]; 81.9% in assay [3]; 107% in assay [4]; 65.8% in [5]; 23.2% in [6]. Moreover, the growth in assay [7] was 75.3%; in assay [8], 105%; in [9] it was 96.4%; in [10], 104%; in assay [11], 113%; in [12], 75.1%. Also, the growth in [14] was 91.9%; in assay [15], 90.5%; in assay [16], 87.7%; in assay [17] it was 114%; in assay [18], 83.4%.

`C/C(=N\N1CC(=O)NC1=O)c1ccc([N+](=O)[O-])o1`: the growth in assay [1] is 101%; in assay [2], 106%; in assay [3], 121%; in [4], 120%; in [5], 94.6%; in assay [19] it was 97.3%. In addition, the growth was 103% in assay [7]; 108% in assay [8]; 98.8% in [9]; 90.6% in assay [10]; 114% in assay [11]; 106% in [12]. Also, the growth was 128% in assay [13]; 84.7% in [14]; 104% in assay [15]; 108% in assay [16]; 81.9% in [20]; 103% in assay [17]. In addition, the growth in assay [18] is 115%.

As to `Cn1cnc([N+](=O)[O-])c1S(=O)(=O)Oc1ccc(Cl)cc1`, the growth in assay [1] was 96%; in [2], 97.8%; in [3], 104%; in [4], 92.3%; in assay [5] it was 103%; in [19], 96%. The growth in assay [7] was 94.4%; in [8], -90% (active); in assay [9], 81.5%; in [10] it was 16.1%; in [11] it was -70.4% (active); in assay [12] it was 65.4%. Besides, the growth in assay [13] was 81.8%; in [14], 93%; in assay [15], 94.5%; in assay [16], 81.4%; in assay [20], 57%; in assay [17], 61%. Moreover, the growth in [18] is 59%.

Take `C[C@]12C[C@H](O)[C@H]3[C@@H](CCC4=CC(=O)CC[C@@]43C)[C@@H]1CC[C@@H]2C(=O)CO`: the growth in [1] is 11%; in assay [2], 79.5%; in assay [3], 105%; in assay [4] it was 102%; in [5], 103%; in assay [6], 16%. Moreover, the growth is 101% in assay [7]; 96% in assay [8]; 108% in assay [9]; 66.7% in [10]; 95.3% in assay [11]; 80.5% in [12]. Also, the growth in assay [14] was 98.8%; in assay [15], 126%; in assay [16], 89.3%; in assay [17], 107%; in assay [18], 92%.

With `Nc1ccccc1-c1ccc([N+](=O)[O-])cc1`, the growth was 68.7% in assay [1]; 87.6% in assay [2]; 57% in [3]; 53.1% in assay [4]; 33.6% in [5]; 63.3% in assay [19]. Further, the growth in [7] was 46.7%; in assay [8], 23.8%; in assay [9] it was 59.3%; in assay [10] it was 15.5%; in assay [11] it was 111%; in assay [12], 67%. Also, the growth is 111% in assay [13]; 49.4% in assay [14]; 44.2% in assay [15]; 52.8% in assay [16]; 78.9% in [20]; 44.7% in assay [17]. Also, the growth in [18] was 47.8%.

Turning to `COc1ccc(/C=C2\NC(=S)NC2=O)cc1`, the growth is 113% in assay [1]; 100% in [2]; 95.2% in [3]; 83.5% in assay [4]; 104% in assay [5]; 107% in assay [19]. The growth in assay [7] is 109%; in assay [8] it was 88.2%; in assay [9], 118%; in [10], 117%; in assay [11], 77.5%; in assay [12] it was 94.5%. Also, the growth in assay [13] is 126%; in [14], 106%; in assay [15] it was 119%; in assay [16], 98.3%; in assay [20], 106%; in assay [17] it was 100%. Besides, the growth in assay [18] was 93.5%.

On to `c1ccc(-n2nnnc2-c2cccc3ccccc23)cc1`, for which the growth was 52.1% in [1]; 79.3% in [2]; 30.2% in [3]; 25.9% in assay [4]; 9.98% (active) in assay [5]; 34.5% in assay [19]. For the same compound, the growth was 24.7% in assay [7]; -17.8% (active) in assay [8]; 7.52% (active) in assay [9]; 13% in assay [10]; 34.8% in [11]; 25.4% in [12]. Besides, the growth in assay [13] was -5.16% (active); in assay [14], 43.4%; in assay [15], 1.28% (active); in assay [16], -18.8% (active); in [20] it was 57.5%; in assay [17], 8.41% (active). Besides, in assay [18], the growth is 18.7%.

For `CCC(CCC(C)C1CCC2C3CC=C4CC(O)CCC4(C)C3CCC12C)C(C)C` (stereo unspecified) (tested in a mixture with another compound), the growth in assay [1] is 112%; in [2], 101%; in [3], 145%; in assay [4] it was 114%; in assay [5], 96.6%; in assay [6], 116%. In addition, the growth in assay [7] is 96%; in assay [8], 107%; in assay [9], 115%; in assay [10], 82%; in assay [11] it was 138%; in assay [12], 115%. Also, the growth in [14] was 79.9%; in assay [15], 76.9%; in assay [16], 80.3%; in [17], 92.2%; in assay [18], 95.6%.

Consider `Fc1ccc([C@@H]2CCNC[C@H]2COc2ccc3c(c2)OCO3)cc1`, for which the growth was 82.5% in assay [1]; 83.2% in assay [2]; 73.2% in assay [3]; 73.5% in [5]; 64.6% in assay [6]; 83% in assay [19]. Further, the growth in assay [7] is 68.2%; in assay [8] it was -77.5% (active); in assay [9], 92.1%; in [10], 51.7%; in assay [11], 78.4%; in assay [12], 11.5%. The growth is 71.7% in assay [13]; 92.3% in [14]; 74.2% in assay [15]; 89.5% in assay [16]; 76.8% in assay [20]; 49.7% in [17]. In addition, in assay [18], the growth is 85.8%.

Regarding `CCN(CC)CCOc1ccc(C2=C(c3ccccc3)CCc3cc(OC)ccc32)cc1`, the growth in [1] is -11.6% (active); in assay [2] it was 58.6%; in assay [3] it was 17.6%; in assay [4], -74.9% (active); in assay [5], -55.9% (active); in [6], -25.3% (active). The growth in [7] is -82.3% (active); in [8] it was -69.6% (active); in assay [9] it was 41.3%; in assay [10], -31% (active); in assay [11] it was -91.4% (active); in assay [12], -2.94% (active). The growth in [14] was 33.1%; in assay [15] it was -72.7% (active); in assay [16], -17.4% (active); in assay [17], -63.6% (active); in assay [18], 6.79% (active).

On to `COc1ccc(C(=O)COc2cccc(/C=C3\Oc4ccc5ccccc5c4C3=O)c2)cc1`, for which the growth in assay [1] was 10.3%; in [2], 71.7%; in assay [3] it was 106%; in assay [4] it was 89.8%; in assay [5], 100%; in assay [6] it was -0.888% (active). In addition, the growth in assay [7] was 100%; in [8], 77.3%; in assay [10], 81.4%; in assay [11] it was 17.2%; in assay [12], 79.3%; in assay [14], 83.7%. The growth is 119% in assay [15]; -50% (active) in [16]; 95.7% in assay [20]; 49.2% in [17]; 43.7% in [18].

Turning to `CCCCOc1ccc(C(C)(C)c2ccc(OCCCC)cc2)cc1`, the growth is 103% in [1]; 104% in assay [2]; 99.1% in assay [3]; 102% in [4]; 113% in [5]; 92.3% in assay [6]. The growth is 91% in [7]; 121% in [8]; 107% in assay [9]; 98.7% in assay [11]; 111% in assay [12]; 125% in [13]. The growth in assay [14] was 115%; in assay [16], 92.1%; in [17], 104%; in assay [18] it was 107%.

In the case of `Nc1nc(Cl)c2[nH]cnc2n1`, the growth in assay [1] was 87%; in assay [2], 101%; in [3], 93.1%; in assay [4], 95.2%; in assay [5], 86.9%; in assay [6] it was 96.2%. The growth in assay [7] was 96.8%; in [8] it was 103%; in assay [9] it was 119%; in assay [10] it was 118%; in [11], 94.4%; in assay [12], 111%. Moreover, the growth in assay [14] is 101%; in [15] it was 93.7%; in [16] it was 97.4%; in assay [17], 97.7%; in assay [18] it was 103%.

Turning to `CCS(=O)(=O)OCCCl`, the growth in assay [1] was 22.4%; in assay [2] it was 98.4%; in assay [3] it was 103%; in assay [4], 108%; in [5], 107%; in [6], 14.3%. In addition, the growth is 96.5% in [7]; 102% in [8]; 116% in assay [9]; 122% in assay [10]; 113% in assay [11]; 118% in assay [12]. Besides, the growth was 107% in [14]; 97.2% in assay [15]; 94.9% in assay [16]; 72.1% in [20]; 116% in [17]; 92.9% in [18].
